Akt phos inh: Akt phosphorylation inhibition; activity change, % for hits at 50 µM; 0.32% of 360,000 active; Neuro2A IGF-stimulated pAkt S473 HTRF, 20 min; hits give low values; in the data active means activity change below about -80%; inconclusive means mostly about -51% to -80%; further: on the % scale 0 is the no-effect control and ±100 the full control effect
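Neuro2A cells in DMEM with 0.5% FBS, overnight at 37 deg C, given compound at single 50 µM final, then IGF (6 nM final) for 20 min at 37 deg C. Lysed; phospho-Akt Ser473 by HTRF after 24 h, 665/615 ratio.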
gsp antag: antagonizes gsp, the McCune-Albright syndrome mutation; gsp-mutant cells, cAMP HTRF, 30 min; 0.4% of 340,000 active; Potency, µM (top dose mostly 76.9 µM), for inactives: at the highest dose activity change, negative = inhibition, most hits filed as inhibitors; calls by dose curve; cell line not stated here;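 further: intracellular cAMP measured with PDE inhibitor Ro 20-1724 present during compound exposure; potency means the concentration at half of the fitted maximal effect; on the % scale 0 is the no-effect control and ±100 the full control effect; nearly all actives have a fitted effect of over 65% in size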
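Measurement of cellular cAMP by homogeneous time-resolved fluorescence following a 30 min compound exposure at 37C. The PDE inhibitor […] was present throughout; the assay buffer was DPBS with 0.05% BSA and 0.005% Tween 20.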
RXFP1 agonist: RXFP1 (human) receptor agonism; HEK293T-RXFP1 cAMP TR-FRET, 30 min; response scale: percent of porcine relaxin response, buffer zero; Potency, µM (series often up to 57.5 µM), inactives show at the highest dose activation, most hits filed as activators; 0.3% of 370,000 active; AID 2676; active means well fitted activation curve with a large enough effect; inconclusive means small, poorly fitted or top-dose-only effect; further: potency means the concentration at half of the fitted maximal effect; on the % scale 0 is the no-effect control and ±100 the full control effect; nearly all actives have a fitted effect of over 60% in size
Target sequence (Q9HBX9 whole entry, looked up): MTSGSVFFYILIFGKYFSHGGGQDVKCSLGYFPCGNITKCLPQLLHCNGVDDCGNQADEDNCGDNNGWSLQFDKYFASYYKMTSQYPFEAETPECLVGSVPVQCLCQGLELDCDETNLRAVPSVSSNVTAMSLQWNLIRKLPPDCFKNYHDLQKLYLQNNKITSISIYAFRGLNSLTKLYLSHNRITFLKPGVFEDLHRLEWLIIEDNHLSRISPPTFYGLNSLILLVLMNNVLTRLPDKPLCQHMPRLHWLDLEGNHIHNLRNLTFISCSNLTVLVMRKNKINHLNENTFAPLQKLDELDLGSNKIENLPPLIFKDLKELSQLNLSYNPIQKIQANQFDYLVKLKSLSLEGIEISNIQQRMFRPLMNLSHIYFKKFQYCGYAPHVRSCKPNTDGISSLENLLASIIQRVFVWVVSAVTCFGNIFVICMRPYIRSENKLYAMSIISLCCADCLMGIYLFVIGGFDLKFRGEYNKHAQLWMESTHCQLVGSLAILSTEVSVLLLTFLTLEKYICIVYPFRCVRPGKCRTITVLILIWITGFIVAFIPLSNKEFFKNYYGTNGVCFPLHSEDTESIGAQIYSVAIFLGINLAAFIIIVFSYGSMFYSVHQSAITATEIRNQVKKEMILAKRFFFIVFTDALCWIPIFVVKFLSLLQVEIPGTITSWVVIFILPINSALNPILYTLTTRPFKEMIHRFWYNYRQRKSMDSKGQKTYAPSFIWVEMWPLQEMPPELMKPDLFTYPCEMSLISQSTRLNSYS
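cAMP rise read by TR-FRET after 30 min, 37C compound exposure (up to 58 uM) in RXFP1-transfected HEK293 cells with Ro 20174 present. EC50 from Hill-equation fits, with 29 nM porcine relaxin as 100% and buffer as basal.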
RXFP1 antag: blocks the human relaxin receptor RXFP1 | HEK293-RXFP1, relaxin-stimulated cAMP HTRF, 30 min; hits give low values | Q9HBX9 | activity change, negative = inhibition, % at 57.5 µM | 0.59% of 350,000 active | AID 1259400;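 active means activity change of -60% or lower, but not beyond a set lower limit; inconclusive means change between -60% and -40%, or beyond the set limit; inactive means change above -40%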; further: on the % scale 0 is the no-effect control and ±100 the full control effect
gsp agonist: agonists of gsp mutant (McCune-Albright syndrome). gsp mutant cells, cAMP HTRF, 30 min. Potency, µM (series often up to 76.9 µM), inactives show top-dose activation (cAMP increase), most hits filed as activators. 0.13% of 340,000 active. AID 624287; active means well fitted activation curve with a large enough effect; inconclusive means small, poorly fitted or top-dose-only effect, or another doubt; inactive means no such curve, though single readings can be large or run the other way; cell line not stated here;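 further: phosphodiesterase inhibitor Ro 20-1724 added with compounds to block cAMP breakdown; potency means the concentration at half of the fitted maximal effect; nearly all actives have a fitted effect of over 60% in size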
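Cells in DMEM/10% FBS with G418 were pretreated with compounds in DMSO plus […] (300 uM stock) for 30 min at 37C. cAMP was measured by HTRF (cAMP-d2 plus anti-cAMP antibody-K) after 30 min at room temperature.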
An asterisk follows results filed as active; i = inactive; ? = inconclusive; . = no result given; [ ] = another dose, or the depositor's remark. Hits are enriched below; roughly 1.2% of the tested compounds scored in any of these assays.

SMILES | Akt phos inh | gsp antag | RXFP1 agonist | RXFP1 antag | gsp agonist
Cc1noc(Cn2c(=O)c3ccccc3n(CC(=O)Nc3cccc(Cl)c3C)c2=O)n1 | . | . | -1% | -8 | .
O=C(NC(Cc1c[nH]c2ccccc12)C(=O)Nc1ccc(F)c([N+](=O)[O-])c1)c1cccs1 (centres undefined) | i | -2% | 0% | -3 | 1%
CN(C)CCN(C(=O)c1ccc2c(c1)CCCC2)c1nc2c(F)cccc2s1 | i | 6% | 1% | -26 | -5%[15.4 µM]
CCCCCn1c(SCCc2ccccc2)nc2c1c(=O)[nH]c(=O)n2C | -112%* | 2% | 3% | -1 | 4%
O=C(CCN1CCc2ccccc2CC1)c1ccc2c(c1)OCCO2 | i | 16% | 2% | -65* | -16%
CC1=CSC2=NS(=O)(=O)CCN12 | i | 15% | -1% | 11 | -26%
Cc1ccc(-c2nc3ccc([N+](=O)[O-])cc3[nH]2)cc1 | i | ? | -2% | -17 | 18%
O=C(C1=C(O)C(=O)N(CCCN2CCOCC2)C1c1ccc(Cl)cc1)c1cc2ccccc2o1 (centres undefined) | i | 20% | 0% | 11 | 11µM*
CCOc1ccc(-n2cc(-c3ccccc3)c3c(=O)[nH]cnc32)cc1 | i | ? | 0% | -97* | 19%
CCOC(=O)c1cccc(NC(=O)c2cc3sccc3n2C)c1 | i | 35µM* | 0% | -5 | -2%
N#Cc1c(NC(=O)CSc2nnc(-c3ccccc3)o2)sc2c1CCCC2 | i | 22µM* | 3% | 7 | 1%
CC1CCCN(CCCNC(=O)c2cc(Sc3ccc(F)cc3)nc3ccccc23)C1 (centres undefined) | . | . | 7% | -3 | .
O=C(NCCCN1CCN(c2cccc(Cl)c2)CC1)c1ccc2nc(Cc3ccccc3)oc2c1 | . | . | -2% | -33 | .
CC(C)CCn1c(-c2nonc2N)nc2ccccc21 | i | 28µM* | 1% | -4 | -22%
O=C(CCCn1c(=S)[nH]c2cc3c(cc2c1=O)OCO3)N1CCN(c2ccc(Cl)cc2)CC1 | . | -9% | 2% | -116* | -30%
Cc1cc(C)cc(NC(=O)CCn2c(=S)[nH]c3ccccc3c2=O)c1 | i | -2% | 0% | -32 | -4%
Cc1ccc(S(=O)(=O)N2CCN(C(=O)CNC(=O)c3sc4ccccc4c3Cl)CC2)cc1 | i | -33% | 8% | -14 | 11µM*
CCN(CC)c1cc(C)c2cc(NC(=O)/C=C/c3ccccc3Cl)ccc2n1 | . | . | -1% | . | .
Cn1cnnc1Sc1nc2c(c(=O)n(C)c(=O)n2C)n1C | i | 10% | . | 4 | 22µM*
Cc1c(OCC(=O)NCC(O)c2ccccc2)ccc2c(-c3ccccc3)cc(=O)oc12 (centres undefined) | i | 28µM* | 0% | . | .
C=CCc1cc(Cl)ccc1OCCCNC(C)CC (centres undefined) | i | 14% | -1% | -63* | -24%
CCc1cccc(C)c1NC(=O)C1CCN(c2nnc(C)c3c(C)n(-c4ccccc4)nc23)CC1 | . | . | -1% | -2 | .
COc1cccc(OCCOc2ccccc2[N+](=O)[O-])c1 | i | -17% | . | -1 | 2%
COc1cccc(CNC(=O)CCCn2nc(C)c3sc4ccccc4c3c2=O)c1 | . | . | ? | -10 | .
CCCn1c(NC(=O)c2ccc(Br)cc2)nc2ccccc21 | -87%* | 4% | 2% | 16 | ?
SMILES | Akt phos inh | gsp antag | RXFP1 agonist | RXFP1 antag | gsp agonist
COc1cc(C2C(C#N)=C(N)Oc3c2ccc2ccccc32)ccc1OCC(=O)Nc1ccccc1C (centres undefined) | -104%* | -8% | 1% | -9 | -13%
COc1cccc(C(=O)Nc2ccc3nc(SCC(=O)N4CCc5ccccc54)sc3c2)c1 | . | . | 2% | . | .
O=C1NN(c2ccc(F)c(Cl)c2)C(=O)/C1=C\c1cccc(OC(=O)c2cccs2)c1 | i | -3% | 0% | -86* | -11%
Cc1ccc2occ(-c3cc(-c4ccc(F)cc4)nc4c3COc3ccc(F)cc3-4)c(=O)c2c1 | . | . | 0% | . | .
COc1cc2c(cc1OC)C1O[C@](CCCCN3C(=O)c4ccccc4C3=O)(C2)Oc2cc(C)n(Cc3ccccc3)c(=O)c21 | . | . | 3%[11.5 µM] | . | .
O=C(Nc1ccc(Br)cc1F)c1ccc2c(c1)N(Cc1ccccc1)C(=O)CS2=O (centres undefined) | i | ? | -1% | -72* | -14%
COc1cc(/C=C/c2nc(C#N)c(NC3CCCCC3)o2)cc(OC)c1OC | . | . | 15% | 8 | .
O=C(NCC(c1cccs1)S(=O)(=O)c1cccs1)c1ccccc1 (centres undefined) | . | . | -1% | 14 | .
CCOC(=O)c1c(C)[nH]sc1=S | i | 11% | 25µM* | 9 | 36%[15.4 µM]
COc1cc(C(=O)Nc2nc(-c3cc(C)ccc3C)c(C)s2)ccc1OCC(=O)Nc1ccc(F)cc1 | i | 5% | 32µM* | 3 | ?
Cc1cc(CNC(=O)C(C)n2cc([N+](=O)[O-])cn2)c2ccccc2n1 (centres undefined) | i | 9% | ? | -8 | 6%[15.4 µM]
O=C(OCc1nnc(-c2ccccc2)o1)c1ccc(Br)o1 | i | 2% | 0% | -73* | -3%[15.4 µM]
CCc1cccc(NC(=O)C2Cc3ccccc3N2C(=O)c2ccccc2)c1 (centres undefined) | . | . | 1% | -16 | .
Cc1ccc(-c2ccc3nnc(SCC(=O)NCC4CCCO4)n3n2)cc1 (centres undefined) | i | 0% | 25µM* | 11 | 9%
Cc1ccc(C2=CC(C)(c3ccc(C)cc3)Nc3nc(C(F)(F)F)nn32)cc1 (centres undefined) | i | 12% | 0% | -67* | 6%[15.4 µM]
Cn1c(SCc2cccnc2)nc2c(c1=O)SCC2 | i | -2% | 0% | -14 | -12%[15.4 µM]
CCOc1ccc(C(=O)NCCN(C)C)cc1 | i | 10% | 1% | -2 | -16%
O=C(NCCC1=CCCCC1)c1ccc2c(c1)N(Cc1ccc(Cl)cc1)C(=O)c1ccccc1S2(=O)=O | . | . | -2% | . | .
O=C(c1ccc(Cn2cc(Cl)cn2)o1)N1CCN(Cc2ccc3c(c2)OCO3)CC1 | -111%* | 1% | -1% | 8 | 19%
CCOc1ccc(NC(=O)Cn2cnc3sc(C)c(S(=O)(=O)N4CCN(c5ccccc5OC)CC4)c3c2=O)cc1 | . | . | 0% | -16 | .
COCc1cc(CN(C)C(=O)C2CCC(=O)N(Cc3cccc(OC)c3)C2)[nH]n1 (centres undefined) | i | 10% | -1% | -78* | 6%
COc1ccc(-c2nn(-c3ccccc3)cc2/C=C2/SC(=S)N(CCC(=O)O)C2=O)c(C)c1 | i | 32µM* | 1% | -4 | -4%
COc1ccc(-n2c(=O)c3c(c4cc(OC)ccc4n3C)n(Cc3cc(C)ccc3C)c2=O)cc1 | . | . | 5% | . | .
